Among the test systems are RPMI-8226 leukemia; OVCAR-8 ovarian; OVCAR-5 ovarian; OVCAR-4 ovarian; SK-OV-3 ovarian; IGROV1 ovarian; OVCAR-3 ovarian; NCI/ADR-RES ovarian; BT-549 breast; MDA-MB-435 melanoma; SW-620 colon; MCF7 breast; HCT-116 colon; HCC-2998 colon; KM12 colon; HS 578T breast; T-47D breast.
Experiment in all cases: NCI-60 one-dose screen, 48 h (100 = growth as untreated, 0 = no growth, -100 = all killed)
Holding throughout (conditions): 10 µM unless noted

Molecules are shown by their SMILES. About 83,000 compounds went through this panel and 20% of them were active in at least one assay; those are over-represented in the sample as a whole.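 Values shown are percent growth following 48 h exposure of cells in 96-well plates to a single concentration of compound; below 10 was considered active.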 Unmarked numbers belong to inactive results. Activity calls are given as the source filed them.

`Cc1cc(Cl)nc(N(CCCNc2ccnc3cc(Cl)ccc23)Cc2ccccn2)n1`: the growth in the assay with RPMI-8226 leukemia was 1.09% (active); with OVCAR-8 ovarian, 33.8%; in the assay with OVCAR-5 ovarian, 56%; in the assay on OVCAR-4 ovarian, 41.4%; in the assay on SK-OV-3 ovarian, 65%; in the assay with IGROV1 ovarian, 44.1%. The growth with OVCAR-3 ovarian was 62.8%; in the assay on NCI/ADR-RES ovarian, 32.2%; in the assay with BT-549 breast it was 54%; with MDA-MB-435 melanoma, 52.7%; with SW-620 colon it was 53.3%; in the assay on MCF7 breast, 32.9%. The growth is 14.9% with HCT-116 colon, 74.2% with HCC-2998 colon and 48% in the assay on KM12 colon.

On to `CS(=O)(=O)c1ccc(-c2[nH]c3ccc(F)cc3c2/C=N/NC(N)=S)cc1`, for which the growth with RPMI-8226 leukemia is 12%; with OVCAR-8 ovarian it was 20.8%; with OVCAR-5 ovarian it was 28.2%; in the assay on OVCAR-4 ovarian it was 50%; with SK-OV-3 ovarian, 13.4%; in the assay on IGROV1 ovarian, 29%. Also, the growth in the assay with OVCAR-3 ovarian was 11.8%; in the assay on HS 578T breast, 28%; with NCI/ADR-RES ovarian it was 11.1%; in the assay on BT-549 breast, 39.3%; in the assay on MDA-MB-435 melanoma it was -16.3% (active); in the assay with MCF7 breast, 19.3%. Further, the growth was 8.16% (active) in the assay on HCT-116 colon, 24.3% in the assay on HCC-2998 colon and 18.5% in the assay with KM12 colon.

On to `CC(C)(C)Nc1c(-c2c3ccccc3cc3ccccc23)nc2ccccn12`, for which the growth in the assay with RPMI-8226 leukemia was 55%; in the assay on OVCAR-8 ovarian, 67.2%; with OVCAR-5 ovarian, 78.5%; in the assay on SK-OV-3 ovarian, 59.6%; in the assay with IGROV1 ovarian it was 64.2%; in the assay on OVCAR-3 ovarian, 72.3%. Further, the growth with HS 578T breast is 72%; with NCI/ADR-RES ovarian, 82.9%; in the assay on BT-549 breast, 92.1%; in the assay with MDA-MB-435 melanoma, 90.1%; with SW-620 colon it was 67.3%; in the assay with MCF7 breast, 74.2%. Moreover, the growth with HCT-116 colon is 46.2%; in the assay on HCC-2998 colon, 86%; in the assay with KM12 colon, 61.4%.

As to `CC(C)OC(=O)OCOP(=O)(OCOC(=O)OC(C)C)C1CCCN(O)C1=O` (stereo not drawn), the growth in the assay with RPMI-8226 leukemia was 11.8%; in the assay with OVCAR-8 ovarian it was 2.91% (active); in the assay on OVCAR-5 ovarian, 73.4%; with SK-OV-3 ovarian it was 5.92% (active); in the assay on IGROV1 ovarian, 9.36% (active); in the assay with OVCAR-3 ovarian, 33.5%. The growth with HS 578T breast is 7.77% (active); in the assay with NCI/ADR-RES ovarian, 39.2%; in the assay with BT-549 breast, 22.8%; in the assay on MDA-MB-435 melanoma it was 47.3%; with MCF7 breast it was 31.9%; in the assay with HCT-116 colon, 13.4%. For the same compound, the growth with HCC-2998 colon was 23.7%; in the assay on KM12 colon, 9.54% (active).

On to `COC(=O)/C(=C\c1ccc(OC)cc1)C(=O)N1c2ccccc2Sc2ccccc21`, for which the growth with RPMI-8226 leukemia was 54.4%; in the assay with OVCAR-5 ovarian, 75.1%; in the assay on OVCAR-4 ovarian, 89.3%; in the assay on SK-OV-3 ovarian it was 91.7%; with IGROV1 ovarian, 43.6%; with OVCAR-3 ovarian, 24.5%. For the same compound, the growth is 56.1% in the assay with HS 578T breast; 16.4% in the assay on NCI/ADR-RES ovarian; 48.4% with T-47D breast; -45.7% (active) in the assay on BT-549 breast; -57.8% (active) with MDA-MB-435 melanoma; 26.8% in the assay on MCF7 breast. For the same compound, the growth in the assay with HCT-116 colon is 23.3%; in the assay on HCC-2998 colon, 86.8%; in the assay on KM12 colon it was 36.1%.

Regarding `NC(=O)CC1(O)C=C(Br)C(=O)C(Br)=C1`, the growth in the assay on RPMI-8226 leukemia is -31.3% (active); in the assay on OVCAR-8 ovarian, 95.9%; in the assay with OVCAR-5 ovarian it was 70.2%; in the assay with OVCAR-4 ovarian, 34.7%; in the assay with SK-OV-3 ovarian it was 99.1%; with IGROV1 ovarian, 82.2%. Also, the growth in the assay on OVCAR-3 ovarian was -9.94% (active); in the assay with T-47D breast it was 31%; in the assay with BT-549 breast, 28.8%; with MDA-MB-435 melanoma, 32.4%; with SW-620 colon it was -36.1% (active); in the assay with MCF7 breast, 25.6%. For the same compound, the growth was -61.9% (active) in the assay on HCT-116 colon, 76.3% in the assay on HCC-2998 colon and 109% in the assay with KM12 colon.

In the case of `C=C(CNCCc1ccc(O)cc1)[C@@H]1CC[C@]2(COC3CCCCO3)CC[C@]3(C)[C@H](CC[C@@H]4[C@@]5(C)CCC(N)C(C)(C)[C@@H]5CC[C@]43C)[C@@H]12` (stereo partly drawn), the growth in the assay with RPMI-8226 leukemia was -64.9% (active); in the assay on OVCAR-8 ovarian, -61.6% (active); in the assay with OVCAR-5 ovarian, -90.6% (active); in the assay on OVCAR-4 ovarian, -77.5% (active); in the assay with SK-OV-3 ovarian it was -95.1% (active); with IGROV1 ovarian it was -82.1% (active). For the same compound, the growth was -49.5% (active) in the assay with HS 578T breast; -67.1% (active) in the assay on NCI/ADR-RES ovarian; -70% (active) with BT-549 breast; -95% (active) in the assay with MDA-MB-435 melanoma; -77.4% (active) with SW-620 colon; -79.8% (active) with MCF7 breast. In addition, the growth is -91.3% (active) with HCT-116 colon, -84.7% (active) in the assay on HCC-2998 colon and -85.7% (active) with KM12 colon.

In the case of `C[C@@H]1CC[C@@H]2[C@@H]1[C@H](OC(=O)c1ccc3ccccc3c1)[C@]1(C3CCCCC3)C[C@@H](OC(=O)CO)[C@@]2(C)O1`, the growth in the assay on RPMI-8226 leukemia is 31.4%; in the assay on OVCAR-8 ovarian, 18.5%; in the assay on OVCAR-5 ovarian, 89.4%; with SK-OV-3 ovarian, 75.4%; in the assay on IGROV1 ovarian, 71.1%; in the assay with OVCAR-3 ovarian, 73.6%. Also, the growth in the assay on HS 578T breast was -32.1% (active); in the assay on NCI/ADR-RES ovarian, 14.6%; in the assay on BT-549 breast, 0.366% (active); in the assay with MDA-MB-435 melanoma it was 72.1%; with SW-620 colon, 65.1%; with MCF7 breast, 20.5%. The growth is 28.3% in the assay with HCT-116 colon, 51.3% in the assay on HCC-2998 colon and 54.2% in the assay with KM12 colon.

`Cc1ccc(O)c(C(=O)c2ccccc2Cl)c1`: the growth in the assay on RPMI-8226 leukemia is 112%; in the assay with OVCAR-8 ovarian, 97.6%; in the assay with OVCAR-5 ovarian, 85%; with OVCAR-4 ovarian, 91.9%; with SK-OV-3 ovarian it was 112%; with IGROV1 ovarian, 102%. Besides, the growth in the assay on OVCAR-3 ovarian was 118%; in the assay with T-47D breast it was 108%; in the assay with BT-549 breast, 93.8%; with MDA-MB-435 melanoma, 93.2%; with SW-620 colon, 98.4%; with MCF7 breast, 101%. The results for the growth with HCT-116 colon, with HCC-2998 colon and in the assay with KM12 colon were 99%, 56.2% and 116%, respectively.

Turning to `C=C1c2c(C)nn(-c3ccc(NC(C)=O)cc3)c2N(C)C23CC1C1(C)c4c(C)nn(-c5ccc(NC(C)=O)cc5)c4N(C)C(C)(CC12)C3` (stereo not drawn), the growth in the assay with RPMI-8226 leukemia was -50.5% (active); in the assay on OVCAR-5 ovarian, 78.1%; with OVCAR-4 ovarian, 35%; in the assay with SK-OV-3 ovarian, 48.5%; in the assay with IGROV1 ovarian it was 64.8%; in the assay with OVCAR-3 ovarian, 34.3%. Moreover, the growth was 62.6% with HS 578T breast; 43.4% in the assay on NCI/ADR-RES ovarian; 44% with BT-549 breast; 30.6% in the assay with MDA-MB-435 melanoma; 9.67% (active) in the assay with MCF7 breast; 13.4% in the assay on HCT-116 colon. For the same compound, the growth was 44.7% with HCC-2998 colon and 23.6% in the assay on KM12 colon.

For the origin of these results see PubChem BioAssay (NCI).
